The source of these data is paper PMC4336329 (PLoS ONE, 2015).

Out of some 310,000 compounds screened, about 2,200 (0.71%) showed an effect of 50% or more. Effects have a minus sign here. For the sample, strong results were picked, then their nearest neighbours and some compounds at random.

The target of this assay is human ether-à-go-go-related gene (hERG) potassium channel (human, UniProt Q12809). Put plainly: primary screen, population patch clamp on CHO cells stably expressing hERG; higher = less effect of the substance.
human ether-à-go-go-related gene (hERG) potassium channel, sequence (Q12809 whole entry, looked up): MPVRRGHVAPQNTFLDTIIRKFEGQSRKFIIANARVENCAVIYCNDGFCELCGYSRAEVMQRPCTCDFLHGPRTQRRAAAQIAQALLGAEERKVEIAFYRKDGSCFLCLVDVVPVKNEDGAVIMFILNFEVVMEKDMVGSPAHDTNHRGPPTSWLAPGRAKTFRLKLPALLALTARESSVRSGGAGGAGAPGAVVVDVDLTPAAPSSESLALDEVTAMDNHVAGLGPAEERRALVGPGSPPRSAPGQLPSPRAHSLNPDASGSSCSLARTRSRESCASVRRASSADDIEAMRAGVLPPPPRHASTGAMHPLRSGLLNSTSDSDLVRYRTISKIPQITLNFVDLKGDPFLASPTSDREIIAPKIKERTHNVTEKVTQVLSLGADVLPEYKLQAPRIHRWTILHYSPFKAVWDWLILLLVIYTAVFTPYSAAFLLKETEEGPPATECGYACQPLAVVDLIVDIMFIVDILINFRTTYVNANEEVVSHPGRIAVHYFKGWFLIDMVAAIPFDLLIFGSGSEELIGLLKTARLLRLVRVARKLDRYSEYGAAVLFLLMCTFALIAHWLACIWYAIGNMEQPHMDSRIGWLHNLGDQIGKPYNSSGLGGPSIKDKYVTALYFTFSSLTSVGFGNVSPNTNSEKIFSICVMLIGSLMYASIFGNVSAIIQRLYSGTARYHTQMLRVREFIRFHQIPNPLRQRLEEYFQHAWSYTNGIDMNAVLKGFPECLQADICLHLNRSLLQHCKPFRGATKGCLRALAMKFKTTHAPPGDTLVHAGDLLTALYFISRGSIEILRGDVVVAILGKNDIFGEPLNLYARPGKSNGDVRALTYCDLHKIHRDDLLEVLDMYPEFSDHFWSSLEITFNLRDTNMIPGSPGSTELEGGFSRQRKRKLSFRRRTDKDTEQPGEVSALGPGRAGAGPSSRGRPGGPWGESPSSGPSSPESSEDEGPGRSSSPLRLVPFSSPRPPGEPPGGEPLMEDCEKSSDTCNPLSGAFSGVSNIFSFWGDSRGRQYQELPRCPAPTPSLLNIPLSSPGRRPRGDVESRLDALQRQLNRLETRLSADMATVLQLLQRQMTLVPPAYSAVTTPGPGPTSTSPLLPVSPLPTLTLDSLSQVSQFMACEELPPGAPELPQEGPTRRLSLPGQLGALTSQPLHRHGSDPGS
Regarding `CCN1CCN(C(=O)/C=C/c2ccc(OC)c(OC)c2)CC1`, the “hERG current change (%, negative = inhibition) at 1uM” value amounted to 14.8%.
In the case of `CSc1ccccc1C(=O)C1CCCN(C(=O)CCc2cccnc2)C1` (stereo not shown) it was 8.69%.
Take `O=c1[nH]c(C2CCCN(S(=O)(=O)c3ccc(F)cc3)C2)nc2c1nnn2Cc1ccccc1` (stereo not shown): the “hERG current change (%, negative = inhibition) at 1uM” value came to 7.82%.
In the case of `CCN1CCN(c2nc(-c3ccccc3Cl)nc3ccccc23)CC1.Cl` it was -39.1%.
For `Cc1cccc(NC(=O)CN2CCOCC2)c1C`, the “hERG current change (%, negative = inhibition) at 1uM” value is 12.2%.
In the case of `C=CCNC(=O)/C(=C\c1ccc([N+](=O)[O-])cc1)NC(C)=O` it was 8.68%.
For the compound `COc1ccc(C(=O)N2CCC(C(=O)Nc3ccc4c(c3)OCCO4)CC2)cc1`, the “hERG current change (%, negative = inhibition) at 1uM” value stood at -13.1%.
The figure for `CN(Cc1ccccc1)S(=O)(=O)c1cc2c3c(c1)CCN3C(=O)CC2` is 6.98%; for `O=S(=O)(Nc1cccc(-c2ccc(N3CCCCCC3)nn2)c1)c1cccc(F)c1` it is 14.3%; for `O=C(CSc1nnc(COc2ccc(Cl)cc2)o1)NC1CCCCC1` it is -2.69%.
`C=Cc1ccc(Cn2c(=O)n(C)c(=O)c3sccc32)cc1`: the “hERG current change (%, negative = inhibition) at 1uM” value was found to be 12.4%.
Consider `CCOC(=O)c1ccc(NC(=O)CSc2ccc(-c3ccncc3)nn2)cc1`, for which the “hERG current change (%, negative = inhibition) at 1uM” value is recorded as 9.76%.
In the case of `CCCCN(Cc1ccccc1)C1CCN(CCc2ccccc2)CC1` it was -13.4%; in that of `O=C(CCc1nc(-c2ccccc2Cl)no1)NC1CCCC1`, 1.7%.
In the case of `CC1CN(CC(O)COc2ccc(C#N)cc2)CCN1CC(O)COc1ccc(C#N)cc1` (stereo not shown), the “hERG current change (%, negative = inhibition) at 1uM” value is reported as -86.2%.
For the compound `CC(=O)N1CCN(C(=O)c2ccc(-c3cccc(C(F)(F)F)c3)o2)CC1`, the “hERG current change (%, negative = inhibition) at 1uM” value is -19.2%.
The figure for `COCCNc1c2c(nc3ccccc13)CCC2.Cl` is -41.5%; for `O=C(CC1C(=O)NCCN1Cc1ccc(Cl)c(F)c1)NC1CCC1` (stereo not shown) it is 14%; for `Brc1ccc(CN2CCN(Cc3c[nH]c4ccccc34)CC2)cc1.O=C(O)C(=O)O` it is -22%.
The figure for `CCOC(=O)C1CCCN(Cc2nc(N)nc(Nc3ccc(OC)cc3)n2)C1` (stereo not shown) is -67.8%; for `CCOCCCN(C)C1CCN(C(=O)c2oc3ccccc3c2NC(=O)COc2cccc(C)c2)CC1` it is -62.4%; for `Cc1cc(C)cc(N(C(=O)CCC(=O)Nc2ccccn2)C(C(=O)NC(C)C)c2ccc(O)cc2)c1` (stereo not shown) it is 1.99%.
The figure for `COc1cc(CN2CCC(Oc3cc(C(=O)NC4CC4)ccc3OC)CC2)cc(OC)c1` is -62%.
In the case of `Cc1c(C(=O)NCc2ccc3c(c2)OCO3)oc2ccc(S(=O)(=O)N3CCCC3)cc12`, the “hERG current change (%, negative = inhibition) at 1uM” value turned out to be 19.4%.
Take `Cc1nnc2ccc(-c3cccc(NC(=O)c4ccc(Cl)nc4)c3)nn12`: the “hERG current change (%, negative = inhibition) at 1uM” value is listed as -1.98%.
